Pol beta inh: blocks human DNA polymerase beta activity; 340,000 tested, 1.3% active; AID 485314; Potency, µM (series often up to 114 µM), for inactives: at the top dose activity change, negative = inhibition, actives largely listed as inhibitors; P06746; Pol beta primer extension/strand displacement, fluorescence kinetic; note: % is set by controls: 0 for no effect and ±100 for the full control effect
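Curves were derived by four-parameter Hill fits of normalized qHTS data. The kinetic fluorescent primer-extension read was taken at 0 and 10 min after 50 nM substrate, following a 15 min room-temperature preincubation of 10 nM enzyme with compounds.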
POLK inh: blocks human DNA polymerase kappa activity; Q9UBT6; purified Pol kappa, fluorescent DNA synthesis assay, 10 min; Potency, µM (titrated, usually from 107 µM), inactives show at the top dose activity, negative = inhibition, actives largely listed as inhibitors; 400,000 tested, 0.53% active; AID 588579; note: % is set by controls: 0 for no effect and ±100 for the full control effect
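Enzyme at 10 nM met test compounds for 15 min at room temperature. Substrate addition (50 nM final) began the reaction, which was monitored by fluorescence at 0 and 10 min.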
PGK inhibitor: inhibitors of T. brucei phosphoglycerate kinase. PGK/GAPDH coupled, Kinase-Glo luminescence, 60 min. 380,000 tested, 0.043% active. P07378. Potency, µM (doses to about 57.5 µM), for inactives: at the top dose activity change, negative = inhibition, most hits filed as inhibitors; note: % is set by controls: 0 for no effect and ±100 for the full control effect; nearly all actives have a fitted effect of over 60% in size
Target sequence (P07378 whole entry, looked up): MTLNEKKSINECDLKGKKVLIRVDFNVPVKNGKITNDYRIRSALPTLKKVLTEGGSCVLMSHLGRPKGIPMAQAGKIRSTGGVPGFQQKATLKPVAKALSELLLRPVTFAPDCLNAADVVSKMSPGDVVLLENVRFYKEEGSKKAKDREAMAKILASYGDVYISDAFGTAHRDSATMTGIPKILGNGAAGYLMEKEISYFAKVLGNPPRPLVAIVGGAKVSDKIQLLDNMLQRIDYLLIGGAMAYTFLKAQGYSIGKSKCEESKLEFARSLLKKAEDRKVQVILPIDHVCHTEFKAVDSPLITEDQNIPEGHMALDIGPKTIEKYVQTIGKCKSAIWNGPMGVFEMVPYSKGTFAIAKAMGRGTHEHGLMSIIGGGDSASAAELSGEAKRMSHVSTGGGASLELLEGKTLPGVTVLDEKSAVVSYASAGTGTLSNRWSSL
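Luminescent ATP detection (Kinase-Glo Plus) follows a 60-minute room-temperature incubation, with wells lacking PGK as controls. Buffer: 100 mM TEA (pH 7.6), 5 mM MgCl2, 0.01% Tween-20. Coupling enzyme GAPDH (100 nM final) supplies unstable 1,3-BPG in-well.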
FEN1 inh: inhibitors of human flap endonuclease 1; P39748; Recombinant FEN1 flap cleavage, fluorescence, 15 min; Potency, µM (doses to about 114 µM), inactives show at the top dose activity change, negative = inhibition, most hits filed as inhibitors; 390,000 tested, 0.35% active; note: % is set by controls: 0 for no effect and ±100 for the full control effect; nearly all actives have a fitted effect of over 65% in size
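Concentration–response screening of FEN1 (10 nM): 15 min compound preincubation at room temperature, reaction started with 50 nM substrate and read at 0 and 15 min. Corrected, normalized data were fitted by a four-parameter Hill equation.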
POLI inh: blocks human DNA polymerase iota activity; Pol iota fluorescent replication assay, 10 min; Q9UNA4; Potency, µM (top dose mostly 115 µM), inactives show at the top dose activity, negative = inhibition, usual class: inhibitors; 390,000 tested, 1% active
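Pol iota at 10 nM preincubated 15 min with compounds at room temperature; reaction started with fluorescent substrate, 50 nM final. Fluorescence read kinetically at 0 and 10 min; buffer-only wells as negative control.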
Pol eta inh: DNA polymerase eta (human) inhibition; recombinant Pol eta, fluorescent DNA replication assay; Potency, µM (highest dose often 114 µM), for inactives: at the top dose activity change, negative = inhibition, most hits filed as inhibitors; Q9Y253; 390,000 tested, 1.2% active; note: % is set by controls: 0 for no effect and ±100 for the full control effect
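Pol eta (10 nM) was preincubated with compounds for 15 min at room temperature, after which fluorescent replication substrate (50 nM final) was added to start the reaction. Fluorescence was read kinetically at 0 and 10 min.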
TbPGK inh: TbPGK inhibition, hit validation; shares compounds with POLK inh; TbPGK coupled GAPDH assay, Kinase-Glo luminescence; Potency, µM (titrated, usually from 57.5 µM), inactives show at the top dose activity change, negative = inhibition, actives largely listed as inhibitors; 500 tested, 79% active; AID 686980; note: % is set by controls: 0 for no effect and ±100 for the full control effect; nearly all actives have a fitted effect of over 65% in size
Pol iota confirm: Confirm cherry-picked inhibitors of human polymerase iota; 1,500 tested, 77% active; AID 720496; Potency, µM, usual class: inhibitors; Pol iota primer extension, TAMRA/BHQ fluorescence; shares compounds with POLK inh
* hit, by the source's call; i = inactive; ? = inconclusive; · = no result given; [ ] = dose if it differs, or a comment. Rows were chosen to be rich in hits. Some 2.4% of all compounds tested hit in one or more screens of this group. Calls come from the whole dose curve; as a rule, active = well fitted curve in the direction sought with a large enough effect; inconclusive = small, poorly fitted or top-dose-only effect, or another doubt; inactive = no such curve, though single readings can be large; an effect the other way counts as inactive or inconclusive. Potency is the fitted concentration of half-maximal effect.

SMILES	Pol beta inh	POLK inh	PGK inhibitor	FEN1 inh	POLI inh	Pol eta inh	TbPGK inh	others
O=C(C[N+]1(CCc2ccccc2)CCOCC1)c1cccc([N+](=O)[O-])c1	·	2%	·	-1%	9%	·	·
O=C(/C=C/c1ccc(O)c(O)c1)OC1C(O)CC(OC(=O)/C=C/c2ccc(O)c(O)c2)(C(=O)O)CC1O (stereo unspecified)	1.4µM*	?	-14%	-2%	5µM*	?	·	Pol iota confirm=24*
N#CNc1nc(O)cc(=O)[nH]1	-26%	79µM*	28µM*	?	?	?	?
Cc1ccc2nc3sc(C(=O)Nc4ccc(F)cc4)cc3cc2c1	2.5µM*	-2%[60.1 µM]	3%	-13%	?	-11%	·	Pol iota confirm=75*
CSc1nc(N)c2ncn([C@@H]3O[C@H](COP(=O)(O)OP(=O)(O)O)[C@H](O)[C@H]3O)c2n1	6%[57.1 µM]	·	·	·	0%[58.9 µM]	-5%[57.1 µM]	·
COc1ccc(Cl)cc1NC(=S)NC(=O)c1ccco1	·	-15%	-7%	12%	-7%	-14%	·
C/C=C(/C)C(=O)Nc1cccc(C2=NOC3(C2)C[C@H](C(N)=O)N(C(=O)c2ccc(Cl)cc2)C3)c1 (stereo partly specified)	-4%	5%	4%	18%	41%	-13%	·
O=c1nc2cccc3c2=c(/c1=C(\O)c1ccccc1)c1ccccc1c3=O	10µM*	7%[60.1 µM]	0%	?	45%	50µM*	·	Pol iota confirm=?
Cc1ccc(Cn2ccn(Cc3ccc(C)cc3)c(=O)c2=O)cc1	5%	-13%	·	0%	-7%	·	·
COc1ccc(N/C=C2\CCc3ccccc3C2=O)cc1	20%	-7%	?	-19%	9%	-15%	16µM*
O=C(Cc1ccc(OCc2ccccc2)cc1)NO	·	-8%	·	-4%	72%	·	·
O=C(CSc1nnc(COc2ccccc2Cl)o1)NC(=O)NCc1ccco1	14µM*	?	-11%	-11%	40µM*	50µM*	·	Pol iota confirm=67*
CCNc1ccc(/C=C2\C=Cc3ccccc32)cc1	·	-8%	·	4%	69%	·	·
Cc1ccccc1Nc1c(-c2ccc(Cl)cc2)nc2c(C)cccn12	-1%	5%	-2%	-5%	-1%	3%	·
CC(C)=CCc1cc(-c2oc3cc(O)cc(O)c3c(=O)c2O)ccc1O	·	-14%	?	14%	?	?	-28%
Cc1ccc(C(=O)O/N=C(\N)c2nonc2N)cc1	1%	-1%	?	6%	142%	-20%	23µM*
COc1ccccc1C(=O)Nc1nc2ccccc2s1	-27%	14%	?	-11%	?	-5%	16µM*
COc1cc(N)c(NC(=O)/C=C/c2nc3cc(OC)c(OC)cc3[nH]2)cc1OC	·	-4%	·	2%	46%	·	·
COc1cccc2c1cc1c(=O)n(CC(=O)NCc3ccco3)nc(C)n12	-5%	1%	5%	19%	16%	-9%	·
O=C(Nc1ccccc1)Nc1ccc(C(=O)N2CCCC2)cc1	24%	-16%	?	13%	-27%	-2%	16µM*
Cc1cc2ccccc2c[n+]1CC(=O)c1ccc(F)cc1	·	-3%	·	-3%	41%	·	·
Cc1ccc(O)c(N=Nc2ccccc2)n1	-13%[57.1 µM]	6%[60.1 µM]	16µM*	-5%	-9%[58.9 µM]	-2%[57.1 µM]	15µM*
O=C1C=C(Nc2ccc(F)cc2)c2ccccc2C1=O	·	-16%	-14%	1%	1%	?	·

Source: PubChem
